A selection: hits, their analogues and other compounds. The true share with any hit is near 11%.
G9a block = inhibitors of human histone lysine methyltransferase G9a. Q96KQ7. G9a H3K9 monomethylation, AlphaScreen, 2 h. Potency, µM (top dose mostly 102 µM), inactives show top-dose activity, negative = inhibition, hits mostly inhibitors. 350,000 compounds, 8.8% hits. AID 504332; also: % is scaled to controls: 0 for no effect and ±100 for the full control effect; nearly all actives have a fitted effect of over 75% in size
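Compounds were preincubated with 20 nM G9a for 15 min, after which biotinylated H3K9 peptide (500 nM) and SAM (20 uM) started a 2 h room-temperature reaction. Monomethylated product was quantified by antibody-based AlphaScreen chemiluminescence.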
BAZ2B block = inhibitors of human BAZ2B bromodomain; AlphaScreen BAZ2B-H3K14Ac peptide displacement; Potency, µM (doses to about 114 µM), for the others: at the top dose activity change, negative = inhibition, hits mostly inhibitors; 360,000 compounds, 4.4% hits; also: % is scaled to controls: 0 for no effect and ±100 for the full control effect; nearly all actives have a fitted effect of over 60% in size
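Complex of BAZ2B and biotin-H3K14Ac (50 nM apiece) forms over 30 min at RT, then faces library compounds up to 110 uM for another 30 min; AlphaScreen beads added, 20 min dark incubation, luminescence read.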
JMJD2A Tudor inh = inhibitors of human JMJD2A Tudor domain | 390,000 compounds, 4.4% hits | AlphaScreen JMJD2A-Tudor / H3K4me3 peptide binding | Potency, µM (highest dose often 114 µM), inactives show at the highest dose activity change, negative = inhibition, most hits filed as inhibitors; also: % is scaled to controls: 0 for no effect and ±100 for the full control effect; nearly all actives have a fitted effect of over 50% in size
HP1b chromo inh = inhibitors of HP1-beta chromodomain binding to methylated histone tails | P83916 | AlphaScreen HP1-beta / biotin-H3K9me3 peptide binding | Potency, µM (top dose mostly 114 µM), for inactives: at the top dose activity change, negative = inhibition, actives largely listed as inhibitors | 390,000 compounds, 0.56% hits; also: nearly all actives have a fitted effect of over 70% in size
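HP1-beta protein (50 nM final) preincubated 30 min at room temperature with biotinylated H3(1-18)K9me3 peptide (50 nM) in PBS pH 7.4, 0.01% Tween-20, then compound added for 30 min. AlphaScreen streptavidin donor/nickel chelate acceptor beads (10 ug/mL final), 30 min dark, luminescence read.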
VDR inhibitor = blocks the human vitamin D receptor; P11473; VDR-SRC2-3 peptide fluorescence polarization, 2 h; 400,000 compounds, 0.93% hits; Potency, µM, without a hit: max response, negative = inhibition, hits mostly inhibitors; AID 504847; also: % is scaled to controls: 0 for no effect and ±100 for the full control effect
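Fluorescence polarization assay of small-molecule disruption of VDR binding to coregulator peptide SRC2-3. Compounds and controls pin-transferred, then read after 2 h incubation at ambient room temperature.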
PLK1 PBD inh = blocks phosphopeptide binding to human PLK1 polo-box domain | Potency, µM, for the others: max response, negative = inhibition, hits mostly inhibitors | 360,000 compounds, 2.8% hits | Plk1 PBD binding of FITC phosphopeptide, fluorescence polarization | AID 720504; also: series mostly up to about 57 µM; % is scaled to controls: 0 for no effect and ±100 for the full control effect; nearly all actives have a fitted effect of over 65% in size
Target sequence (P53350 whole entry, looked up, the tested form may be a part): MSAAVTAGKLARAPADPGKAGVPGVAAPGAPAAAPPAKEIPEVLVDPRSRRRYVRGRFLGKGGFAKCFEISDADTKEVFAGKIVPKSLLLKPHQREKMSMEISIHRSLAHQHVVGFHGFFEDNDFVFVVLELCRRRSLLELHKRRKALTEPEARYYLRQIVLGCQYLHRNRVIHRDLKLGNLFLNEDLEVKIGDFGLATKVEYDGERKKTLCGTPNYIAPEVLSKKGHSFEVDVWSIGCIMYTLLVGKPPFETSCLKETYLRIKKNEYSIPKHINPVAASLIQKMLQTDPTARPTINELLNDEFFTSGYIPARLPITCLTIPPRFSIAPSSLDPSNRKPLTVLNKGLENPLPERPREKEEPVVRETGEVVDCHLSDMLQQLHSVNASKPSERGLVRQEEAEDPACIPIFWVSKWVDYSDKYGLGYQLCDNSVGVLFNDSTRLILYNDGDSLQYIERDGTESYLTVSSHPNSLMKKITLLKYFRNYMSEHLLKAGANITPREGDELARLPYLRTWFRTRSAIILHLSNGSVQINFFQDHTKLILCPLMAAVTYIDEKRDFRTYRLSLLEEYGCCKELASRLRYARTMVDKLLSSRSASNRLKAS
Active calls of the source: *; ? = inconclusive; · = not tested or not shown; [ ] = remark or other dose. Calls follow the shape of the dose curve; as a rule, active = well fitted curve in the direction sought with a large enough effect; inconclusive = small, poorly fitted or top-dose-only effect, or another doubt; inactive = no such curve, though single readings can be large; an effect the other way counts as inactive or inconclusive. Potency is read from the fitted curve at half-maximal effect.

SMILES	G9a block	BAZ2B block	JMJD2A Tudor inh	HP1b chromo inh	VDR inhibitor	PLK1 PBD inh
CC1(C)CC[C@]2(C(=O)O[C@@H]3OC(CO)[C@@H](O)[C@H](O)[C@H]3O)CC[C@]3(C)C(=CCC4[C@@]5(C)CC[C@H](O[C@@H]6OC(C(=O)O)[C@@H](O)[C@H](O)[C@H]6O)C(C)(C)C5CC[C@]43C)[C@@H]2C1 (some centres not stated)	·	·	-7%	52%	?	-25%
CCCn1c2ccccc2c2cnn(CC(=O)NCCc3ccc(OCC)c(OCC)c3)c(=O)c21	-9%[59 µM]	-27%	-12%	10%	7%	·
O=C(COC(=O)c1ccc(NC(=O)C2CC=CCC2C(=O)O)cc1)c1ccccc1 (configuration not stated)	-47%	?	-4%	24%	-7%	-1%
COc1cc(OC)c(NS(=O)(=O)c2cc(C(=O)NCCCN3CCOCC3)ccc2C)cc1Cl	·	·	·	·	·	1%
Cc1nc2nc(SCC(=O)NCc3ccccc3)nn2c(C)c1Cc1ccccc1Cl	0%[59 µM]	-2%	-10%	39%	-9%	·
COc1cccc(CNC(=O)CCc2nnc3n(CC(C)C)c(=O)c4ccccc4n23)c1	2%[59 µM]	2%	-7%	23%	-18%	·
CCn1cc(C(=O)OCC(=O)Nc2cc(OC)cc(OC)c2)c(=O)c2ccc(C)nc21	10%[59 µM]	1%	9%	30%	-1%	·
CCCCNc1c(CCc2ccccc2)nc2nc(C)cc(C)n12	·	·	·	·	·	-10%
N/C(Cc1ccc([N+](=O)[O-])cc1)=N\OC(=O)c1ccc([N+](=O)[O-])cc1	8.9µM*	?	?	?	-26%	-10%
O=C(COc1ccccc1)Nc1nnc(-c2ccccc2Cl)o1	·	·	22µM*	27%	?	-8%
Clc1ccc(-c2nnc(C34CC5CC(CC(C5)C3)C4)o2)cn1	23%[59 µM]	-1%	-16%[11.4 µM]	-11%	-9%	19µM*
CCN1CCN(CC(=O)N2N=C(c3cccs3)CC2c2ccc(OC)c(OC)c2)C(=O)C1=O (configuration not stated)	9%	-10%	-6%	-13%	-23%	-8%
O=C(O)COc1ccc2c(c1)O/C(=C\c1cccs1)C2=O	-37%	-16%	-1%	21%	0%	-11%
Nc1nc(Nc2ccccc2F)sc1C(=O)c1ccc(Cl)cc1	?	?	?	-17%	-7%	·
COc1ccc(C(=O)N/N=C(\C)c2ccc(NC(=O)Cc3ccccc3)cc2)c(OC)c1	-12%	-12%	-5%	43%	0%	2%
COCC(C)OC(=O)/C(C#N)=C\c1coc2ccc(C)cc2c1=O (configuration not stated)	?	9%	-7%	33%	?	11µM*
FC(F)(F)c1ccccc1NC(=S)Nc1ccccc1	50µM*	-2%	-1%	38%	-7%	-20%
CC1=NN(c2nc3ccccc3[nH]2)C(=O)/C1=C/N(C)C	34%[59 µM]	22µM*	56µM*	48%	4%	-2%
COCCN1C(=O)N[C@@H](CCc2ccccc2)[C@H](C(=O)OC)[C@H]1C	·	·	-7%	51%	-26%	-6%
COc1ccc(-c2noc(-c3cccnc3N3CCN(c4ccc(OC)cc4)CC3)n2)cc1	-32%[59 µM]	-17%	-24%	27%	10%	·
CCOC(=O)C1(CCCc2ccccc2)CCN(S(=O)(=O)N(C)C)CC1	79%	36%	39%	93%	-12%	-11%
O=C(CSC1=Nc2ccccc2C2=NC(Cc3c[nH]c4ccccc34)C(=O)N12)NC1CCCCC1 (configuration not stated)	50µM*	-8%	-13%	2%	-13%	-11%
CC[C@H](C)[C@H](NC(=O)[C@H](CC(=O)O)NC(=O)[C@H](CC(C)C)NC(=O)[C@H](Cc1cnc[nH]1)NC(=O)[C@H](C)NC(=O)[C@H](Cc1ccccc1)NC(=O)[C@H](Cc1ccc(O)cc1)NC(=O)[C@@H](NC(=O)[C@H](C)NC(=O)[C@H](CCC(=O)O)NC(=O)[C@H](CCC(=O)O)NC(=O)[C@H](CC(=O)O)NC(=O)CCC(=O)O)C(C)C)C(=O)N[C@H](C(=O)N[C@@H](Cc1c[nH]c2ccccc12)C(=O)O)[C@@H](C)CC	·	·	·	·	-7%	·
CCOC(=O)C1CCCN(C2=NC(=O)/C(=C/c3ccc(OC)cc3OC)S2)C1 (configuration not stated)	25µM*	-27%	-36%	-20%	?	19µM*
O=S(=O)(Nc1ccc(Cl)cc1)c1ccc(N2CCOCC2)c(NC(=S)NC2CC2)c1	7.9µM*	?	-24%	-22%	79µM*	8.4µM*
SMILES	G9a block	BAZ2B block	JMJD2A Tudor inh	HP1b chromo inh	VDR inhibitor	PLK1 PBD inh
CN1C(=O)NC(c2ccccc2[N+](=O)[O-])C2=C1CCCC2=O (configuration not stated)	45µM*	-22%	-3%	17%	4%	-26%
COc1ccc(N2CCN(C(=O)Cc3coc4cc(C)ccc34)CC2)cc1	45µM*	40µM*	-30%[57.1 µM]	-12%	-3%	-8%
O=C(c1nn2c(C(F)(F)F)cc(-c3ccc(F)cc3)nc2c1Cl)N1CCOCC1	42%[59 µM]	·	-20%[11.4 µM]	-14%	-4%	27µM*
COc1ccccc1-n1cnc2cc(NS(=O)(=O)c3ccc(Br)cc3)ccc21	-4%	-7%	-31%	3%	-2%	1%
O=C(Nc1nnc(S(=O)(=O)N2CCCC2)s1)c1ccccc1F	?	-9%	?	36%	0%	-4%
Cc1cc(C)nc(SCc2csc(N)n2)n1	50µM*	-21%	4%	35%	-14%	-19%
COc1ccc(NC(=O)C2CCN(S(=O)(=O)c3ccc4c(c3)CC(C)N4C(C)=O)CC2)c(OC)c1 (configuration not stated)	5%	-28%	-34%	48%	16%	-16%
CCOC(=O)c1c(-c2ccc(C)cc2)csc1NC(=O)c1cc(-c2ccc(C)c(F)c2)on1	-13%[59 µM]	-2%	-3%	38%	6%	·
Cc1cc(C)nc(NNC2=CC(=[N+]3CCCC3)CCC2)n1	?	-8%	3.2µM*	?	-7%	-21%
O=S(=O)(NN1CCOCC1)c1ccc(Cl)s1	1.3µM*	-2%	-10%	29%	9%	21µM*
Cc1ccc(NC(=O)c2cc(NC(=O)C3CC=CCC3C(=O)O)ccc2N2CCOCC2)cc1Cl (configuration not stated)	?	-8%	-2%	34%	4%	-12%
NC(=O)NC(=O)CC1S/C(=N/N=C/c2ccccc2)NC1=O (configuration not stated)	-26%	-23%	-9%	38%	1%	-11%
S=c1[nH]nc(-c2ccc3ccccc3n2)n1-c1ccc2ncccc2c1	2µM*	?	-16%	16%	-1%	-22%
O=C(NCC(c1cccs1)N1CCOCC1)c1ccccc1NS(=O)(=O)c1ccc(Cl)cc1 (configuration not stated)	71µM*	-1%	-19%	12%	-9%	-8%
O=C(Nc1cccc(C(=O)N2CCOCC2)c1)C1CC1	·	·	-10%	23%	-5%	-5%
CCOC(=O)c1c(NC(=O)c2ccccc2Cl)sc2c1CCCC2	77%[59 µM]	62%	77%	197%	12%	·
C#Cc1ccc([C@@H]2C=C(C(=O)N3CCOCC3)O[C@H](OCc3ccc(CO)cc3)C2)cc1	·	·	-14%	35%	-6%	0%
Cc1ccc(NCC(=O)N2CCN(S(=O)(=O)c3ccccc3)CC2)cc1F	?	-22%	-19%	12%	-8%	-1%
Cc1n[nH]c(=S)n1-c1ccccc1	·	-31%	89µM*	20%	6%	-19%
O=C(CC1CCCCC1)NCCOc1ccccc1	9%[59 µM]	-2%	50µM*	17%	?	27µM*
